The campaign covered roughly 310,000 compounds. About 2,200 (0.71%) showed an effect of 50% or more. The effect is printed as a negative number. Only a selection was taken, and strong results are over-represented in it overall.
biological target: human ether-à-go-go-related gene (hERG) potassium channel (human, UniProt Q12809); assay: primary screen, population patch clamp on CHO cells stably expressing hERG; higher = less effect of the substance
Experimental: Briefly, Chinese hamster ovary (CHO) cells stably expressing the hERG channel were dislodged from tissue culture flasks and dispensed into PPC plates. […] During the recording, background leak currents were estimated by a 100 ms step to -80 mV from an initial holding potential of -70 mV and subtracted from the subsequent current measurement. The campaign was conducted in two phases using slight differences in recording protocol. In the first phase, the initial voltage pulse used a 100 ms step to -30 mV from a holding potential of -70 mV, a 2 s conditioning step to +25 mV, and a 2 s test step to -30 mV. During the second phase of the screen, the potential during the conditioning step was raised to +45 mV. In both phases of the campaign, a secondary voltage pulse was applied using the same parameters as the second phase initial pulse. The initial and secondary pulses were applied in the absence of compound, and upon application of 1 μM and 10 μM test concentrations. Small molecule effects on hERG current density were quantified by […].

human ether-à-go-go-related gene (hERG) potassium channel, sequence (Q12809 whole entry, looked up): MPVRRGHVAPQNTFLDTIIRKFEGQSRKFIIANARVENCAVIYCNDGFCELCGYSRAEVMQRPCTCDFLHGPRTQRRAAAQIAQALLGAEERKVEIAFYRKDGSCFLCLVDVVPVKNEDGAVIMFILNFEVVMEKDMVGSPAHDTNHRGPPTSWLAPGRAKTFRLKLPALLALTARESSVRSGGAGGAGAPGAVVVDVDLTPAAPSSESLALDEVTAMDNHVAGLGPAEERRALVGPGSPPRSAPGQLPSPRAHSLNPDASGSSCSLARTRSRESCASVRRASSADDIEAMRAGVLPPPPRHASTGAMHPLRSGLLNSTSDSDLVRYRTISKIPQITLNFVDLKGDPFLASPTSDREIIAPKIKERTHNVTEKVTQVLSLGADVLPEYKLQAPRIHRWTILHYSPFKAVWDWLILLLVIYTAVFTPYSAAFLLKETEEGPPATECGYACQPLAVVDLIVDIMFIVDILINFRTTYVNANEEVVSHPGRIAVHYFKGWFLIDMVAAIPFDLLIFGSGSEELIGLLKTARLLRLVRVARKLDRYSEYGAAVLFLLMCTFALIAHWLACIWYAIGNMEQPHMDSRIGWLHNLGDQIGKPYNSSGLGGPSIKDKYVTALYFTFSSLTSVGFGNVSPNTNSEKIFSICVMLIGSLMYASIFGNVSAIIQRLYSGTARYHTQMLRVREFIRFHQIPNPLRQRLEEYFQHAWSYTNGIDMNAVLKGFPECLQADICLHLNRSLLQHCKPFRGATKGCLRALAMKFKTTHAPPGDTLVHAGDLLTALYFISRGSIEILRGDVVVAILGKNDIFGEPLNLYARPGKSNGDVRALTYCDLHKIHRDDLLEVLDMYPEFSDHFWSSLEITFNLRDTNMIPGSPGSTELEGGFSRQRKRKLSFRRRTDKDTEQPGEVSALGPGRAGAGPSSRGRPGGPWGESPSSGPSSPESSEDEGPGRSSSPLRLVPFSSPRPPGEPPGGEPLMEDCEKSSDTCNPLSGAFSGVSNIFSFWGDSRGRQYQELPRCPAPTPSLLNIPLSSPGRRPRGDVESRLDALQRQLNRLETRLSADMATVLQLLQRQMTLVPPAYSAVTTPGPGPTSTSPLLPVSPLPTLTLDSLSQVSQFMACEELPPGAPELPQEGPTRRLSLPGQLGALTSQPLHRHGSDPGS

Row | Compound | hERG current change (%, negative = inhibition) at 1uM
1 | Cc1ccccc1N(CC(=O)NCc1ccc2c(c1)OCO2)C(=O)CCC(=O)Nc1ccccn1 | 6.43%
2 | COc1cc2c(cc1OC)C(NC(=O)c1ccc(C)cc1)CC2=O (stereo not shown) | 7.58%
3 | CCOC(=O)C1CCN(C(=O)c2cc3c(C)cc(C)cc3[nH]2)CC1 | 12%
4 | CN(CCc1ccccn1)Cc1ccc(Cl)cc1Cl | -54.1%
5 | COc1cc2c3nnc(-c4ccc(F)cc4)c-3cn(Cc3ccc(C)cc3)c2cc1OC | 13.5%
6 | CCn1c2nc(SCCN3CCOCC3)nnc2c2cc(C)cc(C)c21 | -69.2%
7 | CCCCCCOC(=O)C[N+](C)(C)CCOC1CC2CCC1(C)C2(C)C.[Cl-] (stereo not shown) | -69%
8 | CC(=O)Nc1ccc(SCC(=O)Nc2ccccc2Oc2ccccc2)cc1 | 3.2%
9 | CCOc1ccccc1NC(=O)c1ccc(OCC)c([N+](=O)[O-])c1 | 1.13%
10 | OCC1(Cc2ccccc2)CCCN(Cc2cnn(-c3ccccc3)c2)C1 (stereo not shown) | -27.4%
11 | CNC(=O)C1=C(C)Nc2nc3ccccc3n2C1c1ccc(F)cc1 (stereo not shown) | 7.95%
12 | CCOC(=O)N1CCN(c2cc(=O)n(-c3ccc(C)cc3)c(=O)[nH]2)CC1 | -8.88%
13 | CC1(C)Cc2c(cnn2-c2ccc(F)cc2)C(NC(=O)C2=NNC(=O)CC2)C1 (stereo not shown) | -52.1%
14 | CC(=O)N1CCN(CCN=CC2=C(O)CC(c3ccco3)CC2=O)CC1 (stereo not shown) | 2.39%
15 | COc1ccccc1-c1nnc2sc(-c3cc4ccccc4o3)nn12 | -0.794%
16 | CN(C)CCCN(C(=O)c1ccco1)c1nc2ccc(F)cc2s1.Cl | -37.4%
17 | Cc1cc(C)n(Cc2ccccc2)c(=O)c1S(=O)(=O)c1ccccc1 | 3.34%
18 | CC(=O)N1CCN(C(=O)C2(NC(=O)Nc3ccccc3Cl)CCCCC2)CC1 | 14.2%
19 | CCOc1ccc(CNCCc2ccc3c(c2)OCO3)cc1 | -52.6%
20 | CN(C)S(=O)(=O)c1cccc(C(=O)OCC(=O)N2CCCC2=O)c1 | 12.1%
21 | O=C(NC1CCCCC1)c1ccccc1NC(=O)C1CC(=O)N(c2ccccc2)C1 (stereo not shown) | -64.3%
22 | O=C(CSc1ccc2nnc(-c3ccccn3)n2n1)Nc1cccc(F)c1 | -7.83%

Row | Compound | hERG current change (%, negative = inhibition) at 1uM
23 | c1cc2c3c(cccc3c1)C(N1CCOCC1)=N2 | -0.83%
24 | COCCC(=O)N1CCC(Oc2ccc(C(=O)N(C)CCCC3CCCC3)cc2)CC1 | -1.26%
25 | Cc1ccc(C#N)c(SCc2cccc(Br)c2)n1 | 17.2%
26 | CCC(=O)Nc1ccc(S(=O)(=O)Nc2cccc(C)c2)cc1OC | 6.57%
27 | Cc1nnc2ccc(-c3cccc(NC(=O)c4ccco4)c3)nn12 | 1.54%
28 | COc1ccc(C=O)cc1Cn1c(=O)n(CCC(=O)NCc2ccco2)c(=O)c2sccc21 | 5.91%
29 | Cc1ccc2nc3c(cc(C(=O)NCCN4CCOCC4)c(=N)n3CCCN3CCOCC3)c(=O)n2c1 | 5.89%
30 | CCCCN1CNC(=S)N(c2cc(C)ccc2C)C1 | 7.21%
31 | Cl.c1ccc(CCCN2CCN(CCOC(c3ccccc3)c3ccccc3)CC2)cc1 | -41.9%
32 | Cc1ccc(CNC(=O)c2ccc(N3CCC4(CC3)CC(c3cccc(Br)c3)=NO4)c(NC(=O)c3cccc(C)c3)c2)cc1 | 8.49%
33 | COc1ccc(OCC(=O)Nc2c(C(=O)N3CCN(C)CC3)oc3ccccc23)cc1 | -15%
34 | Cc1ccc(C)c(-n2c(SCC(=O)Nc3nonc3C)nnc2-c2ccoc2C)c1 | 9.3%
35 | COC(=O)c1[nH]c2ccc(Cl)cc2c1NC(=O)CN1CCC(C(N)=O)CC1 | 10.6%
36 | O=C(NC1CCCCC1)c1ccccc1NC(=O)C1CC(=O)N(c2ccc(Cl)cc2)C1 (stereo not shown) | 13.2%
37 | COc1ccccc1/C=C/CN1CCC(Oc2ccc(C(=O)N3CCCCC3)cc2)CC1 | 7.23%
38 | CCOC(=O)C1CCN(CC(O)COCc2ccccc2)CC1.O=C(O)C(=O)O (stereo not shown) | 3.28%
39 | CCOCC(=O)Nc1c(C(=O)N2CCN(c3ncccn3)CC2)oc2ccccc12 | 5.42%
40 | CCOc1ccc(OCCCC(=O)ON=C(N)c2ccccc2C)cc1 | 2.24%
41 | COc1ccc(C2c3ccc4ccccc4c3Oc3ncn(CCO)c(=N)c32)cc1 (stereo not shown) | -61.7%
42 | CN1C(CC(=O)c2ccccc2)CCCC1CC(O)c1ccccc1 (stereo not shown) | -55.2%
43 | Cc1cc(C)cc(NC(=O)C(OC(=O)c2cccs2)c2ccccc2)c1 (stereo not shown) | 16.7%

Source: paper PMC4336329 (PLoS ONE, 2015)
